ALOX12 inh: inhibitors of human 12S-lipoxygenase ALOX12; purified 12hLO, xylenol orange hydroperoxide absorbance; Potency, µM (doses to about 108 µM), for inactives: at the highest dose activity change, negative = inhibition, most hits filed as inhibitors; P18054; 1.1% of 580,000 active
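Purified human 12hLO (150 nM final) in 25 mM Hepes, 0.01% Triton X-100, pH 7.0 was preincubated 15 min at room temperature with compound. Then 40 uM arachidonic acid was added, 30 min. Hydroperoxide was read by Fe-XO absorbance ratio 573/405 nm.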
Sfp PPTase inh: Sfp phosphopantetheinyl transferase inhibition | Biochemical Sfp PPTase activity, qHTS | Q9F4F7 | 3.5% of 310,000 active | Potency, µM, inactives show largest response in the series, negative = inhibition, actives largely listed as inhibitors;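 further: the enzyme is Sfp with the accession as filed and its product quenches rhodamine fluorescence; 0% = enzyme reaction without inhibitor and -100% = no enzyme wells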
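Fluorescence-quenching assay with 15 nM Sfp, 5 uM rhodamine-CoA and 12.5 uM BHQ-2-labelled ybbR peptide in pH 7.6 Hepes/MgCl2 buffer. Enzyme was pre-incubated with compound for 15 min at room temperature. Rate was taken from the 30-min fluorescence change (525/598 nm).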
PLK1 PBD inh: inhibitors of human PLK1 polo-box domain binding | P53350 | Plk1 PBD binding of FITC phosphopeptide, fluorescence polarization | Potency, µM, without a hit: max response, negative = inhibition, hits mostly inhibitors | 2.8% of 360,000 active | AID 720504; further: series mostly up to about 57 µM; nearly all actives have a fitted effect of over 65% in size
VDR inh: blocks the human vitamin D receptor. P11473. VDR-SRC2-3 peptide fluorescence polarization, 2 h. Potency, µM, for the others: max response, negative = inhibition, most hits filed as inhibitors. 0.93% of 400,000 active. AID 504847
Target sequence (P11473 whole entry, looked up): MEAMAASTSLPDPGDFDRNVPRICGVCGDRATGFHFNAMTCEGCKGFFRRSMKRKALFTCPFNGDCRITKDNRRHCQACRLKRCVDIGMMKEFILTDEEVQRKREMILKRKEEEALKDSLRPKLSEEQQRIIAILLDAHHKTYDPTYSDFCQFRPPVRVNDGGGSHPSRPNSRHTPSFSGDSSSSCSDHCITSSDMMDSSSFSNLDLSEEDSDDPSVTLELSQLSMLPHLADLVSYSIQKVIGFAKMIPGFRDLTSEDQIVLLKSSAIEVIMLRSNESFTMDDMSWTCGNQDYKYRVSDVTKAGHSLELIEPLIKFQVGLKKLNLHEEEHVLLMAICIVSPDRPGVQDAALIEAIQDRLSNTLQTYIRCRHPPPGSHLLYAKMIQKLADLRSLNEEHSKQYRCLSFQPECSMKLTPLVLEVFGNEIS
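VDR–SRC2-3 interaction, FP format. Cmpds 23 nl via pintool, brief spin, 2 h ambient incubation.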
Numbers without * were called inactive; u = inconclusive; x = not tested or not shown; ! = repeats disagree; [ ] = dose if it differs, or a comment. Rows were chosen to be rich in hits. Some 4.2% of all compounds tested hit in one or more screens of this group. The call rests on the fitted dose curve; in most records, active means well fitted curve in the direction sought with a large enough effect; inconclusive means small, poorly fitted or top-dose-only effect, or another doubt; inactive means no such curve, though single readings can be large; an effect the other way counts as inactive or inconclusive. Unless noted, on the % scale 0 is the no-effect control and ±100 the full control effect; potency means the concentration at half of the fitted maximal effect.

SMILES	ALOX12 inh	Sfp PPTase inh	PLK1 PBD inh	VDR inh
COc1ccc(/C=C/C(=O)c2ccc(C(=O)O)s2)cc1OC	5.6µM*	x	x	x
Cc1ccc(/C=C/C(=O)NCc2ccco2)o1	-18%	32µM*	x	x
O=C(/C=C/c1ccco1)N(Cc1cccc(Cl)c1)C1CCS(=O)(=O)C1 (configuration not stated)	0%	32µM*	-29%	-13%
CCC(CC)NC(=O)c1cccc(C)c1	25%	x	x	x
CC(=O)Nc1ccc(S(=O)(=O)N2CCC(c3nnnn3-c3ccccc3)CC2)cc1	-13%	x	x	6%
c1coc(-c2nnc3sc(C4CCCCC4)nn23)c1	-15%	35µM*	11µM*	-18%
CC1(C)CC(=O)C2=C(C1)Nc1ccccc1NC2c1ccc2c(c1)OCO2 (configuration not stated)	0%	1%	-9%	-11%
CC1(C)Cc2c(c(-c3ccco3)nc3sc4c(NCCO)ncnc4c23)CO1	-18%	50µM*	-10%	-5%
CCOc1cc(C2CC(=O)N3CN(C4CCCCC4)CSC3=C2C#N)ccc1O (configuration not stated)	u	3.5µM*	11µM*	u
CC(=O)C(C(C)=O)C(NC(=O)c1cccnc1)(C(F)(F)F)C(F)(F)F	0%	8%	2.7µM*	u
CNc1ncncc1-c1ccccc1C	u	12%	x	71µM*
COc1ccc2ccc(OCc3nc(C(=O)N4CCC(NC(C)=O)CC4)co3)cc2c1	31%	x	x	x
CCOC(=O)C1=CCN(S(=O)(=O)c2ccc(Cl)cc2)C1c1ccc(Cl)c(Cl)c1 (configuration not stated)	-21%	x	x	x
CCOC(=O)c1oc2cc(OC(=O)c3cccc(OC)c3)ccc2c(=O)c1-c1ccc(OC)cc1	13%	x	x	x
O=C(Nc1ccc(Cl)c(Cl)c1)Nc1cc(S(=O)(=O)N2CCOCC2)ccc1N1CCCC1	-6%	4%	17µM*	-11%
CC(=O)N1CCN(c2ccc(NCc3ccc(C)s3)cc2)CC1	u	50µM*	-1%	u
O=C(NC1CCCC1)C(c1ccccc1F)N(C(=O)c1ccco1)C1CCCC1 (configuration not stated)	u	9%	-8%	-9%
[O-]/[N+](=C\c1ccncc1)c1ccccc1	0%	-28%	-11%	79µM*
Cc1ccccc1C(=O)N1CCC(n2c(=O)[nH]c3ccccc32)CC1	-6%	x	x	x
CCCn1c(SCC(=O)NCc2ccc(F)cc2)n[nH]c1=O	-7%	20%	21µM*	3%
C=CCn1c(C)cc(C2=NNC(=NCc3ccccc3)SC2)c1C	7%	-5%	-10%	-3%
COc1ccc(OC)c(CN2CCCn3nc(C)c(-c4cccnc4N4CCOCC4)c32)c1	24%	x	x	x
Cc1ccc(NS(=O)(=O)c2ccc(NC(=O)c3ccc(-c4ccccc4)cc3)cc2)c(C)c1	0%	x	24µM*	-16%
CC(O)CNCCOc1ccccc1-c1ccccc1 (configuration not stated)	u	71µM*	1%	8%
CCc1nc(SCC(=O)Nc2ccc(N(CC)CC)cc2)n[nH]1	0%	x	30µM*	7%
SMILES	ALOX12 inh	Sfp PPTase inh	PLK1 PBD inh	VDR inh
CC(OC(=O)CCN=C1NS(=O)(=O)c2ccccc21)C(=O)N(C)c1ccccc1 (configuration not stated)	-19%	x	-3%	-6%
CCOc1ccc(C(=O)N2CCCCCC2)cc1	50%	8%	-10%	4%
O=C(/C=C/c1ccco1)Nc1ccc(CN2CCOCC2)cc1	59%	-1%	-7%	-23%
O=C(NC1CCN(c2cc(-c3ccc(Cl)cc3)[nH]n2)CC1)c1ccccn1	32%	x	x	x
N/C(=N\OC(=O)c1ccc(F)cc1)c1nonc1N	8%	25%	-18%	6%
CCOC(=O)C1C(=O)C=C(c2ccco2)CC1c1ccccc1 (configuration not stated)	11µM*	x	x	x
CCOc1ccc(C2C(C#N)=C(N)SC(N)=C2C#N)cc1OCC	u	u	37%	-28%
CC(C)CNC(=O)c1ccc(C2SCC(=O)N2Cc2ccccc2)cc1 (configuration not stated)	u	13%	24µM*	79µM*
CN(C)CC1CC/C(=C\c2ccc(O)cc2)C1=O (configuration not stated)	u	x	6.7µM*	22µM*
Cc1ccc(-c2cc(N3CCC(CNC(=O)c4ccc(=O)[nH]c4)CC3)n[nH]2)cc1	15%	x	x	x
O=C(Nc1nc(-c2ccc(Cl)cc2)cs1)c1cccnc1	u	-7%	12µM*	-19%
COc1ccc(NCC(=O)NNC(=O)C(Cc2ccccc2)NC(=O)c2cccs2)cc1 (configuration not stated)	-6%	x	x	x
COc1ccc(N2CCN(CC(O)COc3ccc(C(C)C)c(C)c3)CC2)cc1 (configuration not stated)	16µM*	x	x	-6%
CCN(CC)S(=O)(=O)c1cccc(-c2nnc(SCC(N)=O)n2C)c1	-4%	14%	-6%	0%
CC(C)(C)c1ccc(-c2cc(C[C@H]3CNCC[C@H]3CC(=O)NC3CCCCC3)no2)cc1	32µM*	x	x	x
CCNC(=S)Nc1ccc(Cl)cc1Cl	-16%	20%	-16%	9%
ClN=C1C=CC=CC1=NCl	x	x	11µM*	x
Cc1nn(-c2ccccc2)c2c1C(c1ccccc1)C(C#N)=C(N)O2 (configuration not stated)	20%	8%	27µM*	-14%
CCCn1ncc(CN(C)CC2CCN(CCc3ccc(Cl)cc3)CC2)c1C	-8%	x	x	x
Cc1csc(Nc2ccccc2)n1	-3%	-5%	30µM*	12%
Cc1ccc(C(=O)N/C(=C\c2cccs2)C(=O)NCCc2c[nH]c3ccccc23)cc1C	0%	5%	-7%	-6%
N#Cc1c(-c2ccccc2)nc(SCC(=O)N2c3ccccc3Sc3ccccc32)[nH]c1=O	u	6%	19µM*	-11%
CC(C)(c1cc(Br)c(O)c(Br)c1)c1cc(Br)c(O)c(Br)c1	45µM*	x	27µM*	-10%
CCOC(=O)CSc1nnc(COc2ccc3ccccc3c2)o1	0%	19%	27µM*	-22%
CC(=O)N1c2ccccc2N=C(c2ccc(C(F)(F)F)cc2)C1C(=O)NC1CCCC1 (configuration not stated)	7%	x	2%	x
O=C(O)CSc1nnc2c(n1)[nH]c1ccccc12	-27%	50µM*	24µM*	-18%
